The values below come from ChEMBL document CHEMBL3988442, “University of Dundee, Small-Polar-MMV Screening Library” (2021).

Parameters in all cases: scale not given: direction of the effect not stated beside the values
Test [1] deals with Protein translocase subunit SecA (Escherichia coli (strain K12)) (UniProt P10408). The test can be described thus: Assay to Identify E. coli SecA ATPase Inhibitors. The class given is functional. Conditions: 30 µM.
The target in test [2] is T1, Ubiquitin-activating enzyme e1, putative (Leishmania donovani (strain BPK282A1)) (UniProt E9BSI1).
T1 sequence (whole entry): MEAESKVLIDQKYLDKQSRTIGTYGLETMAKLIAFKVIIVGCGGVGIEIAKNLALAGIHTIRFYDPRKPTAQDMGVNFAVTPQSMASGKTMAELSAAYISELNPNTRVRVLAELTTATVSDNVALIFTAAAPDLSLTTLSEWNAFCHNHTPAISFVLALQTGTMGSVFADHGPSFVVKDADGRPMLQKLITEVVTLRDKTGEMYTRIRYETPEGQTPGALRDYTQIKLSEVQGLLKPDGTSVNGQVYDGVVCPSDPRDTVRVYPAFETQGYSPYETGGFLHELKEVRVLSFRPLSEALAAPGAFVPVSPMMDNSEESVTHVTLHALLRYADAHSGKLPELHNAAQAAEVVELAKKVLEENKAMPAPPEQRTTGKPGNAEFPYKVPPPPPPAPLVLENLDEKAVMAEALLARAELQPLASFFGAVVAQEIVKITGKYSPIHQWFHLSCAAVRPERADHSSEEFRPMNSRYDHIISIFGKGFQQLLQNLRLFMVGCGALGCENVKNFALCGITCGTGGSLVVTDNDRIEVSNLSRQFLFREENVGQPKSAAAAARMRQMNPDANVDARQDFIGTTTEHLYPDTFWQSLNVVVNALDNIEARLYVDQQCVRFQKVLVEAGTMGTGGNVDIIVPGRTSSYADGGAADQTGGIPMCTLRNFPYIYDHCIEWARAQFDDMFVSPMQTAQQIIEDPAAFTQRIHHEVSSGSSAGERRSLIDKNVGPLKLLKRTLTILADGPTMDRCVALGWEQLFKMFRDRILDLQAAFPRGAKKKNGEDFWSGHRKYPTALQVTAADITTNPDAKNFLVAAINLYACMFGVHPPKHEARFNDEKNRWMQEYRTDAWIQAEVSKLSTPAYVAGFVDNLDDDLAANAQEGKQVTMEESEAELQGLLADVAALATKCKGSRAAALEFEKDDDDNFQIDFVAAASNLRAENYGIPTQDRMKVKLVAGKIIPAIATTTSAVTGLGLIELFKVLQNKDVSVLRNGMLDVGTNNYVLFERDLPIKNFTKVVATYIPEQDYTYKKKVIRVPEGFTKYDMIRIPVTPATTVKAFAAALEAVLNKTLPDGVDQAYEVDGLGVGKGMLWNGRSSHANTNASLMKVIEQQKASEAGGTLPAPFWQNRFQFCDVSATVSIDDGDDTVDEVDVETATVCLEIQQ
The experiment in a line: Leishmania donovani Ubiquitin Activating Enzyme (LdE1). Format: functional. Conditions: 30 µM.

Test [3] concerns the target AMP-activated protein kinase, AMPK (Homo sapiens) (UniProt P54646+O43741+P54619+Q9UGJ0+Q9Y478+Q13131+Q9UGI9). The test can be described thus: AMP-dependent Kinase enzyme assay. An in vitro enzyme assay that detects ADP turnover that is directly proportional to AMPK activity. This uses naive AMPK that is activated during the assay with MK-8722. The class given is functional. The following applies: 30 µM.

In test [4] the target is Sialic acid-binding Ig-like lectin 9 (Homo sapiens) (UniProt Q9Y336). The test can be described thus: Hs-Siglec9 ALPHAscreen SOP 20170721. The following applies: 10 µM.
Another test has as its system Trypanosoma cruzi. The test can be described thus: Trypanosoma cruzi phosphomannomutase and mannose-1-phosphate guanylyltransferase assay. The class given is functional. Conditions: 10 µM.
The target of test [5] is T2, Arginase-2, mitochondrial (Homo sapiens) (UniProt P78540).
T2 sequence (whole entry): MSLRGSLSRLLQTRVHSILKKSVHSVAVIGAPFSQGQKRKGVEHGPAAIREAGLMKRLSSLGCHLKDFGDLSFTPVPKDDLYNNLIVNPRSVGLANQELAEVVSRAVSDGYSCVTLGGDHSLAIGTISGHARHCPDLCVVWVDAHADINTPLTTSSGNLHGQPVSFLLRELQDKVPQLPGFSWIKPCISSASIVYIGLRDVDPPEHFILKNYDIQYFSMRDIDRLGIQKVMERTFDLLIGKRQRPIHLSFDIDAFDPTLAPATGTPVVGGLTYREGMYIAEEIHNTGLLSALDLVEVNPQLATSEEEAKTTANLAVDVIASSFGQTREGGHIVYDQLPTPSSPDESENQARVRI
The experiment in a line: in vitro enzyme assay to detect the production of urea directly proportional to the activity of Arginase II. Note: in the data most compounds retested in dose-response had high values. Format: functional. The following applies: 33.3 µM.

Test [6] deals with T3, Proteasome subunit beta (Trypanosoma cruzi) (UniProt O96673).
T3 sequence (whole entry): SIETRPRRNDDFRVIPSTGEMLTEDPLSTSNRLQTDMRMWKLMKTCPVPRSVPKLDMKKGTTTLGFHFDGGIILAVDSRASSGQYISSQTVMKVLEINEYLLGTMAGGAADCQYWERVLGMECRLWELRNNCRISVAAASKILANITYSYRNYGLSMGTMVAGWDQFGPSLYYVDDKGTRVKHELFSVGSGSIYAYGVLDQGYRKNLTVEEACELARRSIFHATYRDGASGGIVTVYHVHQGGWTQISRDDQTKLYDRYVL
The experiment in a line: Trypanosoma cruzi proteasome chymotrypsin-like activity (TcProtChymo) assay. Note: in the data most compounds retested in dose-response had high values. Format: functional. The following applies: 9.37 µM.

A further test is filed under the species Homo sapiens. The experiment in a line: To identify inhibition of the IFN signalling (Jak-Stat) pathway via expression of an eGFP reporter gene under the control of an IFN-stimulated response element (ISRE) containing MxA promoter. The class given is functional. The following applies: 30 µM. In general terms: Reporter assays use an easily measured gene product as a stand-in for the process of interest.

Test [7] addresses T4, Tyrosyl-tRNA synthetase, putative (Trypanosoma cruzi (strain CL Brener)) (UniProt Q4DSP6).
T4 sequence (whole entry): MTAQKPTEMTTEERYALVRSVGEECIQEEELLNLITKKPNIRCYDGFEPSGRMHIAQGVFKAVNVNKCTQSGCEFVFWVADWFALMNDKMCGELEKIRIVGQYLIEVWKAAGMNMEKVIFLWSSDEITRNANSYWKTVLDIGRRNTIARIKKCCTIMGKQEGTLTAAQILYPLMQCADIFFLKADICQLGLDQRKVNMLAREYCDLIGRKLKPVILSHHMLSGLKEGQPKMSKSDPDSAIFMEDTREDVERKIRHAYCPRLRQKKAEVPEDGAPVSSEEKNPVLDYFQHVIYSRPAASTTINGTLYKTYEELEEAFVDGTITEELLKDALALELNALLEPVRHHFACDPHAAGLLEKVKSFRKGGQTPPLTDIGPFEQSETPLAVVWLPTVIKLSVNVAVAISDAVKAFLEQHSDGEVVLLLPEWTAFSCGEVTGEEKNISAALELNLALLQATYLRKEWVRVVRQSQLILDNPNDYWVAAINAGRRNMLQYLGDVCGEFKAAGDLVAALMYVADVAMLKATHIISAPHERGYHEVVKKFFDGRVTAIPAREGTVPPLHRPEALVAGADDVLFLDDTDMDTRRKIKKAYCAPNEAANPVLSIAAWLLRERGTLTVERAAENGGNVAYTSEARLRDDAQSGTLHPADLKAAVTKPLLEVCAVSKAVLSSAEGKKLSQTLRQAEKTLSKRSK
The experiment in a line: Trypanosoma cruzi tyrosyl tRNA synthetase (TcYRS) _High Tyrosine SOP. Note: in the data most compounds retested in dose-response had high values. The class given is functional. Conditions: 30 µM.

For test [8], the target named is T4, Tyrosyl-tRNA synthetase, putative (Trypanosoma cruzi (strain CL Brener)). The test can be described thus: Trypanosoma cruzi tyrosyl tRNA synthetase (TcYRS) SOP. The class given is functional. Conditions: 30 µM.
For test [9], the target named is Chromo domain-containing protein 1 (Saccharomyces cerevisiae (strain ATCC 204508 / S288c) (Baker's yeast)) (UniProt P32657). The experiment in a line: ScCHD-1 Enzyme Inhibition Assay. Note: in the data most compounds retested in dose-response had high values. Format: functional. Conditions: 30 µM.

For some assays here: Results with a measured potency or affinity are listed apart.

Chain of Protein translocase subunit SecA (Escherichia coli (strain K12)) (P10408 whole entry): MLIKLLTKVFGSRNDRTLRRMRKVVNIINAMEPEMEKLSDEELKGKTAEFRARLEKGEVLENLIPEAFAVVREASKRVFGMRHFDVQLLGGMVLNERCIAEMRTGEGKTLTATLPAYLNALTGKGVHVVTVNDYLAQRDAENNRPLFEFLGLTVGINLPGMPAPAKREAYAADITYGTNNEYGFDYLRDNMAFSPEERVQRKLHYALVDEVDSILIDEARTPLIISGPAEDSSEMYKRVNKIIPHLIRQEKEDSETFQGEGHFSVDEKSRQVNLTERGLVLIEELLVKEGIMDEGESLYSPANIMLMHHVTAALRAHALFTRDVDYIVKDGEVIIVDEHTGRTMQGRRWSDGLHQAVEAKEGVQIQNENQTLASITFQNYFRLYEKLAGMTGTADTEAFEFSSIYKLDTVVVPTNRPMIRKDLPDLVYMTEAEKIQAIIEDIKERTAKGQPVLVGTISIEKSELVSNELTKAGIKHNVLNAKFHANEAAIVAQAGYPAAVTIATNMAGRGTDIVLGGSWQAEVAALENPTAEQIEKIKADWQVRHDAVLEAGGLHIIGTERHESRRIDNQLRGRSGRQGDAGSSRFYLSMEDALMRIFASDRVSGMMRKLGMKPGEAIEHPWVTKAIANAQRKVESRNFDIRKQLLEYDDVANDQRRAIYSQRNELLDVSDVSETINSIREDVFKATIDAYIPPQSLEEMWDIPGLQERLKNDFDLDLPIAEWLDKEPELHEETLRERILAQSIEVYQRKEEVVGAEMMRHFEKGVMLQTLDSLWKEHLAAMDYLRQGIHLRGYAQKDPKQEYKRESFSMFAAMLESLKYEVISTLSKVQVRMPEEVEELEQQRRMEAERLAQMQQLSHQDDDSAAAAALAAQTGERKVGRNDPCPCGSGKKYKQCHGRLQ
Chain of Sialic acid-binding Ig-like lectin 9 (Homo sapiens) (Q9Y336 whole entry): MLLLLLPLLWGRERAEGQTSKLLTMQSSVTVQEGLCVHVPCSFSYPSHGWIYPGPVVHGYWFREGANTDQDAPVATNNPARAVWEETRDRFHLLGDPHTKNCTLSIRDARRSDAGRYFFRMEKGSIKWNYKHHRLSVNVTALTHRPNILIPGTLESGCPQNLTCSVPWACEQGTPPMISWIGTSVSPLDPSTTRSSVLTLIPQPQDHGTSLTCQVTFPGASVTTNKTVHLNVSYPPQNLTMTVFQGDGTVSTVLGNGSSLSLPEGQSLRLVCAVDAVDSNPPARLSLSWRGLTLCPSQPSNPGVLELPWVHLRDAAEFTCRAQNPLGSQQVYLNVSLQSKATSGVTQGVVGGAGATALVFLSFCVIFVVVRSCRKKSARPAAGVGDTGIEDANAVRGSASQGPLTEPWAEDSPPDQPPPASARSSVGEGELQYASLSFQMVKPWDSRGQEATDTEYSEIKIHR
Chain of Chromo domain-containing protein 1 (Saccharomyces cerevisiae (strain ATCC 204508 / S288c) (Baker's yeast)) (P32657 whole entry, the tested form may be a part): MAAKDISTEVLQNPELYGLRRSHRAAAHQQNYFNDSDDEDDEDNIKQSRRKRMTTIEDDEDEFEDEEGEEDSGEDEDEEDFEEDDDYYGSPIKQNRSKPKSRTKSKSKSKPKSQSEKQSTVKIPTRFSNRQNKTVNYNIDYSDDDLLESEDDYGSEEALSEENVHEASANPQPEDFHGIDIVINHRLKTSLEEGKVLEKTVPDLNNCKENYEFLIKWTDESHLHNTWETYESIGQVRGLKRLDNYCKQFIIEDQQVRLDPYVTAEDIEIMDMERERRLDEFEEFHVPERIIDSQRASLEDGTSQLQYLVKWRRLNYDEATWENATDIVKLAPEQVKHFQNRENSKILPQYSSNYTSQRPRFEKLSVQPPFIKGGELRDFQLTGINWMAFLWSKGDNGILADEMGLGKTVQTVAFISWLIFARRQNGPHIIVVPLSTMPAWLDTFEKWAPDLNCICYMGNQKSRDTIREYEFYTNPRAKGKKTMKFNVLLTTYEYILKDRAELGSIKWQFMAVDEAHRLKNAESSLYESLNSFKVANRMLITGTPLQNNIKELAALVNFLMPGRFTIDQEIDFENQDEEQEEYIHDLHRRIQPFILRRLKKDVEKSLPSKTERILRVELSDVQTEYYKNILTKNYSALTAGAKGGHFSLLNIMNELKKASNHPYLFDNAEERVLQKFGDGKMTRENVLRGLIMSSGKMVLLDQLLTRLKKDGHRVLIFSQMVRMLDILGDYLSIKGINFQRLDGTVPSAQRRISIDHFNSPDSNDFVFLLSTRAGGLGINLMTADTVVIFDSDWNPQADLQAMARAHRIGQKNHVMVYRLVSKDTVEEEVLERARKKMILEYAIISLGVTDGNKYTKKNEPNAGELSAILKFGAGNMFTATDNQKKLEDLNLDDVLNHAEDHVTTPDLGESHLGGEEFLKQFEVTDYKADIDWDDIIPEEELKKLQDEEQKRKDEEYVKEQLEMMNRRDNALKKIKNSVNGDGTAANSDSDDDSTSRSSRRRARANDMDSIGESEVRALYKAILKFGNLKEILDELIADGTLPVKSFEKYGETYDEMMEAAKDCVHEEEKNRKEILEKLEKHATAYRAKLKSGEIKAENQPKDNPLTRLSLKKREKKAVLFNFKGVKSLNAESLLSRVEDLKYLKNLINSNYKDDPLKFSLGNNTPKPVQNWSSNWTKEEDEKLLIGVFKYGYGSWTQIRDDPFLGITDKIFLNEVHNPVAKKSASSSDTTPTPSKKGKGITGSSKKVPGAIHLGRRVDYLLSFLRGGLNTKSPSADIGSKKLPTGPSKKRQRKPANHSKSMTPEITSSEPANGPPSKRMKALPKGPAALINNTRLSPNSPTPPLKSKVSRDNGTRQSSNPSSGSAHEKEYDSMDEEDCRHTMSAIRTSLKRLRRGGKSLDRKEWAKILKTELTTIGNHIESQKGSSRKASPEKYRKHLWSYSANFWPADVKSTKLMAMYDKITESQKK

On to `c1cnc(NCc2cncc3c2CCN(Cc2cccs2)C3)nc1`, for which the Percent Effect in [1] is -0.336%; in test [2], 10.7%; in test [3], 8.51%; in test [4] it was -0.683%; in the test on Trypanosoma cruzi, -7.28%; in test [5], 2.1%. The Percent Effect in test [6] was 9.43%; in the test filed under Homo sapiens, 12.1%; in [7], 3.19%; in [8] it was 8.97%; in test [9], -5.11%.
Take `CCN1CCN(CC(O)c2ccc(OC(F)(F)F)cc2)CC1` (stereo not given): the Percent Effect in test [1] is -9.59%; in [2] it was 16.2%; in test [3] it was -17.6%; in test [4], 27.4%; in the test on Trypanosoma cruzi, 9.34%; in [5], -19.6%. Further, the Percent Effect in [6] is 9.73%; in the test filed under Homo sapiens it was 0.571%; in test [7], 6.4%; in [8] it was 18.5%; in [9], -20.3%.
As for `COCCNC(=O)c1ccc(C)c(-n2cccc2)c1`, the Percent Effect in test [1] is 2.25%; in [2], 13.2%; in test [3], 4.41%; in [4] it was -4.12%; in the test with Trypanosoma cruzi it was -3.8%; in test [5], -2.37%. The Percent Effect in test [6] is 14.3%; in the test listed under Homo sapiens it was -4.52%; in [7], 7.45%; in test [8] it was 7.79%; in test [9] it was -3.58%.
With `Cc1cccc(C(=O)NC(CN2CCCC2=O)c2ccccc2)n1` (stereo not given), the Percent Effect in [1] is -2.94%; in [2] it was 13.2%; in test [3], -3.02%; in test [4], 7.02%; in the test with Trypanosoma cruzi, 5.83%; in [5], 6.13%. The Percent Effect in test [6] is 8.35%; in the test filed under Homo sapiens, -4.47%; in test [7] it was 5.39%; in [8], 21.9%; in test [9], -10.3%.
As to `c1cnc(-c2nc(CN3CCOC(Cn4cncn4)C3)cs2)nc1` (stereo not given), the Percent Effect in [1] is -3.88%; in test [2], 29.7%; in [3], -7.99%; in test [4], -4.32%; in the test on Trypanosoma cruzi, -0.66%; in test [5] it was -12.8%. Further, the Percent Effect in test [6] is 9.91%; in the test filed under Homo sapiens, 18.1%; in test [7] it was 1.48%; in test [8], 13.6%; in test [9], -6.92%.
As for `O=C(NCc1ccco1)[C@H]1C[C@@H]2CCN(c3ccncn3)C[C@@H]2O1`, the Percent Effect was -3.35% in test [1]; 10.7% in test [2]; 1.73% in test [3]; 2.91% in test [4]; 6.56% in the test with Trypanosoma cruzi; -56.5% in test [5]. For the same compound, the Percent Effect is 16.9% in test [6]; -18.7% in the test filed under Homo sapiens; 6.25% in test [7]; 17.5% in test [8]; -5.87% in test [9].
Turning to `O=C(NCCNc1ncccn1)C1CCN(CC(F)(F)F)CC1`, the Percent Effect was -4.28% in [1]; 18.9% in test [2]; 5.29% in test [3]; 1.52% in [4]; -6.51% in the test with Trypanosoma cruzi; 0.802% in test [5]. Besides, the Percent Effect was 18.9% in [6]; 20.5% in the test filed under Homo sapiens; 7.39% in [7]; 11.1% in [8]; -4.74% in test [9].
Take `Cc1noc(C(C)C)c1C(=O)N1CCCN(Cc2cscn2)CC1`: the Percent Effect in test [1] is -4.04%; in test [2], 18.2%; in [3], -1.96%; in test [4], -7.63%; with Trypanosoma cruzi, 2.25%; in test [5], -0.632%. Further, the Percent Effect in [6] is 15.6%; in the test listed under Homo sapiens, 0.184%; in test [7], 7.62%; in test [8], 21.2%; in test [9] it was -23.9%.
Regarding `CCn1ncc2c1C(COC)CN(Cc1ccc(OC)cc1)C2` (stereo not given), the Percent Effect in test [1] is -1.81%; in [2] it was 5.41%; in [3], -4.68%; in [4], 14.4%; in the test with Trypanosoma cruzi it was 2.44%; in test [5], 0.744%. For the same compound, the Percent Effect in [6] was 3.35%; in the test listed under Homo sapiens, 40%; in [7], 2.15%; in test [8], 6.17%; in [9], -11.4%.
Turning to `O=C(c1cnc(COc2ccccc2)nc1O)N1CCOCC1`, the Percent Effect is -3.01% in test [1]; 4.17% in test [2]; -4.14% in test [3]; -9.54% in test [4]; -1.07% in the test on Trypanosoma cruzi; -0.442% in test [5]. Moreover, the Percent Effect in [6] is 8.77%; in the test filed under Homo sapiens, 16.1%; in [7], 2.1%; in test [8], 2.56%; in test [9], -1.09%.
